# Screening results (PubChem BioAssay)
# Most compounds without a hit are left out; they make up all but 3.1% or so of the library.
# BioA inh – M. tuberculosis BioA enzyme inhibitors, primary screen, biochemical, plate reader, single point, HTS; 7,8-diaminopelargonic acid synthase BioA (Mycobacterium tuberculosis); purified M. tuberculosis BioA enzyme; inhibition, % at 9.99 µM; 360,000 tested, 0.096% active; in the data active = inhibition above about 40%
# GDH-TPI counter-1 – GDH-TPI coupling enzyme inhibitors, primary screen, artefact control for M. tuberculosis FBA inhibitor project, biochemical, absorbance, full deck; GDH-TPI coupled enzyme counterscreen, NADH absorbance; inhibition, % at 4.8 µM; 360,000 tested, 1.2% active; AID 588335, 2011; in the data active = inhibition above about 30%;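 also: 0% = DMSO wells and 100% = wells lacking the enzyme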
# FadD28 binding – inhibitors of FadD28 bisubstrate probe binding, primary screen, biochemical, fluorescence polarization, single point; Mycobacterium tuberculosis FadD28 fatty-acid-AMP ligase; inhibition, % at 12.5 µM; 360,000 tested, 0.22% active; in the data active = inhibition above about 8.5%, passing the limit was not always enough
# FBA Mtb inh – Mtb FBA enzyme inhibitors, primary screen, biochemical, fluorescence, strain H37Rv; purified M. tuberculosis FBA, fluorescence read-out; inhibition, % at 1 µM; Fructose-bisphosphate aldolase (Mycobacterium tuberculosis (strain ATCC 25618 / H37Rv)), …; 360,000 tested, 2.3% active; AID 588726, 2011;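 also: 0% = vehicle and 100% = reference inhibitor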
# Target sequence (P9WQA3 whole entry, looked up): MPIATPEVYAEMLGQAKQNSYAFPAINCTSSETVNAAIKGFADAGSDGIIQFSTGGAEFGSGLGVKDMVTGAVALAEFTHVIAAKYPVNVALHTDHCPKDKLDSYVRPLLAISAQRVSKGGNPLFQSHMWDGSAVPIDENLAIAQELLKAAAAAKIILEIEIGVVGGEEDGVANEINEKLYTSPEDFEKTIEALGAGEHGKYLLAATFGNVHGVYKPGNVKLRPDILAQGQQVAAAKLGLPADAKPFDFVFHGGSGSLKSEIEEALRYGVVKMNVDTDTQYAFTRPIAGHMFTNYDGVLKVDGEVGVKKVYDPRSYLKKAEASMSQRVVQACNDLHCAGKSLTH
# 3CLpro inhibitor – SARS-CoV 3CLpro protease inhibitors, primary screen, biochemical, quenched FRET. AID 1706, 2009. Replicase polyprotein 1ab (Severe acute respiratory syndrome coronavirus), P0C6X7. inhibition, % at 6 µM. recombinant SARS-CoV 3CLpro, quenched FRET peptide cleavage. 290,000 tested, 0.14% active; in the data active = inhibition above about 12%
# Mtb FBA inh conf – M. tuberculosis aldolase blockers, biochemical, fluorescence, strain H37Rv, confirmation; shares compounds with FBA Mtb inh; purified M. tuberculosis FBA, fluorescence read-out; inhibition, % at 1 µM; 5,600 tested, 78% active; AID 651616, 2012;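 also: 0% = vehicle wells and 100% = reference inhibitor wells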
# GDH-TPI counter-2 – GDH-TPI coupling enzyme inhibitors, artefact control for M. tuberculosis FBA inhibitor project, biochemical, fluorescence, high throughput | 5,600 tested, 81% active | shares compounds with FBA Mtb inh | AID 652141, 2013 | inhibition, % at 1 µM | GDH-TPI coupled enzyme counterscreen; in the data active = inhibition above about 10%
# Starred values were filed as active, the others as inactive; ? = inconclusive; · = no result shown; + = active, no number. Rule as the data show it, unless noted: active = inhibition above about 27%; inactive = the rest.
SMILES,BioA inh,GDH-TPI counter-1,FadD28 binding,FBA Mtb inh,3CLpro inhibitor,Mtb FBA inh conf,GDH-TPI counter-2
CSc1ncc(C(=O)Nc2cccc(S(N)(=O)=O)c2)n1-c1ccccc1,-1,-3,-1,39*,2,168*,132*
COc1ccc2[nH]c(=O)c(C(=O)O)cc2c1,·,9,-2,53*,-6,66*,61*
Cc1nnc(SCC(=O)NC2CCCCC2)n1-c1ccccc1,1,-2,0,0,·,·,·
CCOC(=O)C1=C(C)NC2=C(C(=O)CCC2)C1c1cccnc1 (configuration not stated),0,13,-2,36*,5,9,4
CC(=O)Nc1ccc(Br)c2ccccc12,·,5,-2,-3,0,·,·
CC(C)Oc1cccc(C(=O)C2CCCN(C(=O)c3ccccn3)C2)c1 (configuration not stated),·,8,-1,3,2,·,·
COc1ccc(-c2ccc(C(=O)NCC3CC3)c3occc23)c(C)c1,0,-1,-15,57*,·,46*,33*
CN(C)C(=O)C[C@@H]1C[C@@H]2c3cc(NC(=O)Nc4ccccc4F)ccc3O[C@@H]2[C@H](CO)O1,2,·,·,·,·,·,·
CCCN(C)C[C@H]1OCc2cnnn2CCCC(=O)N([C@@H](C)CO)C[C@@H]1C,-1,·,·,·,·,·,·
Cc1cc(-c2ccccc2)nc(N(C)C)c1S(C)(=O)=O,·,0,-1,4,0,·,·
CCOC(=O)C1CCCN(C(=O)c2ccc(C(=O)c3ccccc3)cc2)C1 (configuration not stated),-1,2,0,1,·,·,·
COc1ccc(S(=O)(=O)N(C)C[C@H]2Oc3ccc(NS(=O)(=O)c4cn(C)cn4)cc3CC(=O)N([C@@H](C)CO)C[C@@H]2C)cc1,-1,·,·,·,·,·,·
COc1ccc(NC(=O)N(C)C[C@@H]2Oc3ncc(-c4ccc(F)cc4)cc3C(=O)N([C@H](C)CO)C[C@@H]2C)cc1,2,·,·,·,·,·,·
Nc1ccc2c(c1)[nH]c(=O)c1cc(N)ccc12,2,0,?,32*,·,23,18*
Cc1ccc(-c2cc(-c3ccccc3)cc(-c3ccccc3)[n+]2-c2ccccc2C(=O)O)cc1,2,16,-3,54*,·,10,3
COc1ccccc1CN(C)C[C@@H]1OCc2cn(nn2)CCCC(=O)N([C@@H](C)CO)C[C@@H]1C,-2,·,·,·,·,·,·
CCCCCn1c(NC(=O)c2ccco2)c(S(=O)(=O)c2ccc(C)cc2)c2nc3ccccc3nc21,1,24,1,96*,2,30*,21*
COc1ccc(-c2ccc(CCC(=O)O)n2CC(C)C)cc1,·,-12,3,41*,5,48*,30*
Cc1cc(C)n2nc(C(=O)OCC(=O)c3ccccc3)nc2n1,-1,0,-2,28*,·,95*,68*
O=C(CSc1nccc(=O)[nH]1)N1N=C2/C(=C/c3ccco3)CCCC2C1c1ccco1 (configuration not stated),-1,12,-1,1,6,·,·
Nc1ccc(C(=O)N/N=C/c2cn(Cc3ccccc3F)c3ccccc23)cc1,0,30,1,-2,-5,·,·
CO[C@@H]1CN(C)C(=O)c2cc(NC(=O)C3CCC3)ccc2OC[C@@H](C)N(S(=O)(=O)c2ccc(Cl)cc2)C[C@H]1C,0,·,·,·,·,·,·
CC(C)OCCCn1c(=N)c(S(=O)(=O)c2ccccc2)cc2c(=O)n3ccccc3nc21,-5,13,0,13,3,·,·
CCOCCCn1c(=N)c(S(=O)(=O)c2ccccc2)cc2c(=O)n3cc(C)ccc3nc21,2,3,-3,6,-2,·,·
COc1cc(C=Nc2ccccc2C(=O)Nc2ccccc2)cc(OC)c1OC,·,6,-1,51*,1,+,+
SMILES,BioA inh,GDH-TPI counter-1,FadD28 binding,FBA Mtb inh,3CLpro inhibitor,Mtb FBA inh conf,GDH-TPI counter-2
CCCCn1c(NC(=O)c2ccco2)c(C(=O)OCC)c2nc3ccccc3nc21,1,25,-6,80*,4,2,1
COc1ccc(CN(C(=S)Nc2ccccc2)C2CC(=O)N(c3ccc(F)cc3)C2=O)cc1 (configuration not stated),-1,8,-6,3,-2,·,·
O=[N+]([O-])c1ccc2c(c1)nc1n2CCSC1,3,14,-1,35*,1,6,-6
O=C(/C=C/c1ccc2c(c1)OCCO2)c1ccccc1,-1,14,-2,-1,-2,·,·
COc1ccc(NC(=O)C2CC2)cc1OC1CCCC1,-1,4,0,73*,-6,68*,54*
CC(C)=CCOc1ccc2c(C)c(CC(=O)N3C[C@H]4C[C@@H](C3)c3cccc(=O)n3C4)c(=O)oc2c1C,2,19,-1,107*,0,183*,129*
CCOc1ccc2[nH]c(C(=O)N/N=C/c3ccccc3OC)cc2c1,-1,22,-2,6,0,·,·
CCN(CC)C(=O)COc1ccc2c(c1)C(=O)CC(C)(C)O2,-1,9,-1,59*,3,87*,72*
Cc1cc(C)c2c(N)c(C(=O)Nc3nccs3)sc2n1,1,13,0,105*,-7,151*,110*
CCCCn1nc2cc(C(=O)NCc3ccco3)ccc2c1OCC,1,10,0,27*,4,-3,-5
O=C(COC(=O)COc1ccccc1)Nc1cccc([N+](=O)[O-])c1,·,3,3,0,-1,·,·
CC(=O)N1N=C(c2ccncc2)OC12CCCCC2,0,0,-1,89*,-4,49*,40*
COCC(=O)N(C)C[C@H]1Oc2ncc(C#Cc3cccnc3)cc2C(=O)N([C@H](C)CO)C[C@H]1C,1,·,·,·,·,·,·
COc1ccc(-c2ccc(-c3nnc(-c4cc(OC)ccc4OC)o3)cc2)cc1,-1,17,-1,1,-4,·,·
CCCCn1nc2cc(C(=O)NCCc3ccc(C)cc3)ccc2c1OCC,-1,1,-2,22,1,·,·
O=C(c1ccc2c(c1)OCO2)N1C[C@@H]2[C@H](c3ccccc31)[C@H](CO)N2C(=O)CC1CC1,-2,·,·,·,·,·,·
Cc1cccc(-c2cnc3cccnn23)c1,0,1,-4,45*,·,-8,-7
N/C(=N\OC(=O)c1ccccc1[N+](=O)[O-])c1cccnc1,11,2,-1,1,2,·,·
NC(=O)C1CCCN(C(=O)Nc2cccc3ccccc23)C1 (configuration not stated),-1,-3,0,40*,4,60*,46*
Cc1cccc(NC(=O)Cn2c(/C=C/c3ccccc3)nc3ccccc32)c1,·,8,-3,32*,1,42*,34*
O=C(NC1CCS(=O)(=O)C1)c1cc2c(=O)n3ccccc3nc2n1Cc1ccccc1 (configuration not stated),2,22,-3,102*,·,+,196*
